# Source: PubChem BioAssay
# HTR5A inv ag: counter-screen for OPRM1-OPRD1 inverse agonists: human HTR5A inverse agonism; P47898; HTR5A cell line, luminescence; AID 504634; 0.083% of 340,000 active; inhibition, % at 9.3 µM; in the data active = inhibition mostly above about 23%, no sharp cut-off; inactive = mostly below about 18%;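 note: 0% = cells with DMSO and 100% = no-cell wells with DMSO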
# MOR-DOR inv ag-1: inverse agonists of human mu-delta opioid receptor heterodimerization. P35372+P41143. cell-based MOR-DOR heterodimer luminescence, inverse agonism. inhibition, % at 9.3 µM. 0.21% of 340,000 active; in the data active = inhibition above about 22%, passing the limit was not always enough;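 note: 0% = cells with DMSO and 100% = wells without cells with DMSO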
# Target sequence (P35372 whole entry, looked up): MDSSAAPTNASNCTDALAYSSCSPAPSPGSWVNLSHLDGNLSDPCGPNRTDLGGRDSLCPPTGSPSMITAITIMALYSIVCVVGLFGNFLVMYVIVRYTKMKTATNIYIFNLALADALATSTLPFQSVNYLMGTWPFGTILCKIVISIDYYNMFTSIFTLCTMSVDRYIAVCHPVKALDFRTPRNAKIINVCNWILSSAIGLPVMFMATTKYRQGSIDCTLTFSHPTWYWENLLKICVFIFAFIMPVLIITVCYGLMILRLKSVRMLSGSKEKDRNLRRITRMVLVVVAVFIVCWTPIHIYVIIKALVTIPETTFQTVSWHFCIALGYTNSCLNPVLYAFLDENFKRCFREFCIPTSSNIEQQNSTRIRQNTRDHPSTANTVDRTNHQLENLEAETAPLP
# Target sequence (P41143 whole entry, looked up): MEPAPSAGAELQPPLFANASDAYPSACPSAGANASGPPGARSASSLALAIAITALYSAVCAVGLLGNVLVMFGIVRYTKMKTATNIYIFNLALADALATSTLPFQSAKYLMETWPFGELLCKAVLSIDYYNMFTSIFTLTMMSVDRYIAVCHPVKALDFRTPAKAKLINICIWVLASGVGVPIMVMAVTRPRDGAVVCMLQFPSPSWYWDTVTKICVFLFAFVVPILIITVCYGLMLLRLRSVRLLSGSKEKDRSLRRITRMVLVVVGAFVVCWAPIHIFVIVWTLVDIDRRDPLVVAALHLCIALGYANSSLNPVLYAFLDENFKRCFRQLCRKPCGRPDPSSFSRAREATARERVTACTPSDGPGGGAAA
# HTR5A ag ctr: counter-screen for OPRM1-OPRD1 agonists: human HTR5A agonism; AID 504692; P47898; HTR5A agonist assay, luminescence, cell-based; 0.61% of 340,000 active; activation, % at 9.3 µM; in the data active = activation mostly above about 9.5%, no sharp cut-off; inactive = mostly below about 7.6%;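 note: 0% = cells with vehicle only and 100% = reference agonist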
# MOR-DOR ag: agonists of human mu-delta opioid receptor heterodimerization | 0.3% of 340,000 active | cells, OPRM1-OPRD1 heterodimerization, luminescence | AID 504326 | P35372+P41143 | activation, % at 9.3 µM; in the data active = activation above about 18%;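 note: 0% = vehicle-treated cells and 100% = reference agonist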
# MOR-DOR ag conf: OPRM1-OPRD1 heterodimer agonism, confirmation; shares compounds with MOR-DOR ag; cells, MOR-DOR heterodimerization, luminescence complementation; activation, % at 9.3 µM; 45% of 830 active; in the data active = activation above about 18%;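 note: 0% = vehicle-treated cells and 100% = reference agonist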
# HTR5A ag ctr2: HTR5A agonism, opioid heterodimer counter-screen. shares compounds with MOR-DOR ag. HTR5A agonist counterscreen, cell luminescence. activation, % at 9.3 µM. 8% of 830 active. AID 504905; in the data active = activation above about 17%;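 note: 0% = vehicle-treated cells and 100% = reference agonist response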
# MOR-DOR inv conf: confirmation of human OPRM1-OPRD1 heterodimerization inverse agonists | cells expressing OPRM1/OPRD1 heterodimer, luminescence | shares compounds with MOR-DOR inv ag-1 | AID 504900 | inhibition, % at 9.3 µM | 20% of 580 active; in the data active = inhibition above about 32%;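 note: 0% = cells with DMSO and 100% = wells lacking cells with DMSO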
# HTR5A inv count: counter-screen for OPRM1-OPRD1 inverse agonists: human HTR5A inverse agonism | inhibition, % at 9.3 µM | AID 504914 | shares compounds with MOR-DOR inv ag-1 | 580 tested, under 10 active | HTR5A-expressing cells, luminescence;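 note: 0% = cells with DMSO and 100% = no-cell wells with DMSO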
# MOR-DOR inv ag-2: inverse agonist of OPRM1-OPRD1 heterodimerization in HTR5A counter-screen; U2OS counter-screen cells, complementation luminescence; 190 tested, under 10 active; shares compounds with HTR5A inv ag; inhibition, % at 9.3 µM; AID 504912;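 note: 0% = cells with DMSO and 100% = wells without cells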
# HTR5A inv conf: HTR5A (human) inverse agonism, confirmation. AID 504916. 190 tested, under 10 active. shares compounds with HTR5A inv ag. inhibition, % at 9.3 µM. HTR5A-expressing cells, luminescence;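 note: 0% = cells with DMSO and 100% = no cells with DMSO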
# Active calls of the source: *; i = inactive; . = no result shown. Only some compounds are listed: those with a hit (about 1.1% of all), similar ones and a draw of the others. Unless noted, the rule behind the calls is not given here.
SMILES,HTR5A inv ag,MOR-DOR inv ag-1,HTR5A ag ctr,MOR-DOR ag,MOR-DOR ag conf,HTR5A ag ctr2,others
COc1ccc(N2COC3c4cccc5cccc(c45)C32)cc1 (stereo not given),9,50*,-4,-9,.,.,MOR-DOR inv conf=-267;HTR5A inv count=-58
O=C(c1ccccc1N(Cc1ccccc1)S(=O)(=O)c1ccccc1)N1CCOCC1,8,-1,1,0,.,.,
O=C(O)c1cccc(N2C(=O)C3CC=CCC3C2=O)c1 (stereo not given),10,18,1,-4,.,.,
CCCCNC(=O)Cc1c(OC)ccc2cc(Br)ccc12,34,4,6,-1,.,.,
O=C(Nc1nc(-c2ccco2)c(-c2ccco2)s1)C1CCC1,14,-1,6,0,.,.,
CCNC(=S)NNc1nnc(-c2ccccc2)c(-c2ccccc2)n1,17,50*,2,-10,.,.,MOR-DOR inv conf=29;HTR5A inv count=8
Cc1ccc(N2CCN(C(=S)c3ccc(-c4cccc([N+](=O)[O-])c4)o3)CC2)cc1,5,11,-2,-2,.,.,
Cc1nc(NCC(c2ccccc2)N(C)C)c2c(C)c(C)sc2n1 (stereo not given),-14,-302,5,37*,48*,7,
COc1ccc(OC)c(C(C)NC(=O)Nc2ccccc2)c1 (stereo not given),6,10,-3,-2,.,.,
CCOc1cccc(NCc2cc3c(C(C)(C)C)nn(-c4ccccc4)c3[nH]c2=O)c1,-16,-4,6,1,.,.,
COc1ccc(C2CC(c3ccc4ccccc4c3OC(C)=O)=NN2C(C)=O)cc1 (stereo not given),10,i,-3,129*,21*,10,
Cc1ccc(S(=O)(=O)N(C)Cc2ccc(C(=O)NN=C(CC(C)C)CC(C)C)cc2)cc1,-2,-70,1,12,.,.,
COc1ccc(C(=O)N=C2SC3CS(=O)(=O)CC3N2Cc2ccc(F)cc2)cc1 (stereo not given),-10,-19,-1,3,.,.,
COc1ccccc1N1CCN(C(c2cccs2)C(C)NC(=O)C(=O)N2CCOCC2)CC1 (stereo not given),0,11,-5,-2,.,.,
Oc1ccccc1C=NN1CCCCCC1,4,-9,-1,2,.,.,
COc1ccc(-n2cc(-c3ccccc3)c3c(NN4CCOCC4)ncnc32)cc1,-3,-1,0,0,.,.,
Cc1ccc(C(=O)COC(=O)CCC(=O)NC2CCCCC2)cc1[N+](=O)[O-],32,47*,-6,-9,.,.,MOR-DOR inv conf=35*;HTR5A inv count=16
COc1ccc(NS(=O)(=O)c2ccc(O)c(NC(=O)c3cc4c(C)nn(-c5ccc(F)cc5)c4s3)c2)cc1,1,-123,0,20*,51*,1,
COCCn1c(SCC(=O)NCc2ccc(OC)c(OC)c2)nc2ccccc21,-6,2,2,0,.,.,
Cc1ccc(-c2nnn(CC(=O)Nc3ccc(S(=O)(=O)N4CCC(C)CC4)cc3)n2)cc1,-65,-230,15*,47*,26*,8,
O=C(CSc1ccc(Cl)cc1)Nc1cccc(-c2nc3ccccc3[nH]2)c1,-6,-203,2,34*,13,8,
O=C1C=C(c2c(O)ccc3ccccc23)c2ccccc2C1=O,-39,-280,10,54*,47*,14,
CCc1cc(C(=O)N2CCN(S(=O)(=O)c3ccc(Cl)cc3)CC2)sc1C,-10,10,3,-3,.,.,
O=C(N/N=C1\CCCc2ccccc21)c1ccccc1Cl,-22,7,1,-1,.,.,
Cn1c(-c2c(N)n(-c3ccccc3)c3nc4ccccc4nc23)nc2ccccc21,2,-95,-1,19*,26*,0,
SMILES,HTR5A inv ag,MOR-DOR inv ag-1,HTR5A ag ctr,MOR-DOR ag,MOR-DOR ag conf,HTR5A ag ctr2,others
COc1cc2c(cc1OC)CN(C(=O)Nc1ccccc1Cl)CC2,-2,10,-1,-2,.,.,
CCN(CC)CCn1c2ccccc2c(=O)c2c(O)ccc(O)c21,-2,-100,1,19*,9,0,
Cc1cc(C)c(OCC(=O)OCC(=O)NCCC2=CCCCC2)c(C)c1,-22,-45,4,9,.,.,
COc1ccc(C2Nc3ccccc3C(=O)N2Cc2ccccc2)cc1CSc1ccccn1 (stereo not given),-2,-188,0,35*,1,4,
CCN(CC)c1ccc(C(=C2C=CC(=[N+](CC)CC)C=C2)c2ccc(N(CC)CC)cc2)cc1,50*,-431,-20,108*,4,33*,MOR-DOR inv ag-2=-58;HTR5A inv conf=-122
Cc1ccc2c(c1)/C(=N/N1C(=O)c3ccccc3C1=O)C(=O)N2,7,28*,-2,-5,.,.,MOR-DOR inv conf=5;HTR5A inv count=14
CCCCCCCCCCCCCCCC[N+](C)(C)CCN(Cc1ccc(OC)cc1)c1ncccn1,-32,-163,23,29*,35*,0,
CC(OC(=O)c1n[nH]c2ccccc12)C(=O)Nc1ccccc1[N+](=O)[O-] (stereo not given),-19,-124,-1,32*,15,4,
Cc1ccc2nc(Cl)c3cc(C(=O)N(CCN(C)C)Cc4ccco4)sc3c2c1,3,-156,-1,32*,1,3,
OC(CNCCC(c1ccccc1)c1ccccc1)COc1ccccc1 (stereo not given),-48,-105,0,22*,38*,6,
O=C(Nc1nc(-c2cc(F)ccc2F)cs1)C1=NN(c2ccccc2)C(=O)CC1,3,9,-1,-2,.,.,
CC1CCCCC1NC(=O)C(C)N1C(=O)c2ccccc2C1=O (stereo not given),-12,-7,5,2,.,.,
COc1cc(CNC(C)c2ccccc2)cc(Cl)c1OCC(=O)Nc1ccccc1 (stereo not given),10,-118,-4,21*,12,12,
COCCNc1nnc(SCC(=O)Nc2nnc(-c3ccccc3)o2)s1,-1,16,0,-2,.,.,
COc1ccc(C2Nc3ccccc3C(=O)N2c2ccc(F)cc2)cc1CSc1ccccn1 (stereo not given),10,-226,-4,38*,46*,3,
CN(CC(=O)Nc1ccc(F)cc1)C(=O)C1Cc2ccccc2CN1S(C)(=O)=O (stereo not given),11,17,-4,-3,.,.,
COc1ccc(S(=O)(=O)N2CCOCC2)cc1C(=O)N1CCCCC1,4,4,6,-1,.,.,
